Bioassay records deposited in PubChem BioAssay by several laboratories.
RecA intein inh: Mtb RecA intein splicing inhibition. P9WHJ3. cell-free RecA intein splicing, fluorescence. inhibition, % (no concentration beside the values). 290,000 compounds, 0.75% hits. AID 2221; in the data active = inhibition above about 30%
Target sequence (P9WHJ3 whole entry, looked up): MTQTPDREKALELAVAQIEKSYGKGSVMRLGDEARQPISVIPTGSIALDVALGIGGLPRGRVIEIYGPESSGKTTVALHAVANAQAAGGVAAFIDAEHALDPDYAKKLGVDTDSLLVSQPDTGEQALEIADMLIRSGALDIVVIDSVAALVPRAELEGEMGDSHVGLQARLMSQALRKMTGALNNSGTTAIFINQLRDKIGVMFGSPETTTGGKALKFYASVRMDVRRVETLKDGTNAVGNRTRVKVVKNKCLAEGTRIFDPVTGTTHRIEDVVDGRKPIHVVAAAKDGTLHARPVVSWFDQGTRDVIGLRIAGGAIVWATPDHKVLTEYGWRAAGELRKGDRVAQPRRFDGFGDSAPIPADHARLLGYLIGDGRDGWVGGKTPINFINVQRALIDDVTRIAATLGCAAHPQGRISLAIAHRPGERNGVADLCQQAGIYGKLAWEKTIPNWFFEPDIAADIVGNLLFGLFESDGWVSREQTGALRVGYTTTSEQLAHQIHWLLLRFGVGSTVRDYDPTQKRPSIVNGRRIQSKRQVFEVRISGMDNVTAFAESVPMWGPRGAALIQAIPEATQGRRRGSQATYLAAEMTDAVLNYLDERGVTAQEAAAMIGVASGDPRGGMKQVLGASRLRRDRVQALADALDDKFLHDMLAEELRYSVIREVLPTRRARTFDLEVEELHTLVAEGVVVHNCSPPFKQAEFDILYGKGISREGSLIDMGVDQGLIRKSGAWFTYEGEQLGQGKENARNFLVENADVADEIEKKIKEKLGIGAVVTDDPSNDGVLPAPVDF
SSB-PriA inh: inhibitors of Klebsiella pneumoniae PriA binding to SSB C-terminal tail; AlphaScreen SSBct-PriA binding, biotinylated peptide; AID 1272365; 430,000 compounds, 0.6% hits; inhibition, % at 33 µM; in the data active = inhibition mostly above about 37%, no sharp cut-off; inactive = mostly below about 20%
CCHF vOTU inh: CCHFV vOTU protease inhibition; Pep-AMC fluorescence; 370,000 compounds, 0.55% hits; inhibition, % at 11.5 µM; in the data active = inhibition above about 30%
DUSP3 inh: blocks human VHR1 dual specificity phosphatase | recombinant VHR phosphatase, pNPP absorbance | inhibition, % at 13.3 µM | 290,000 compounds, 0.52% hits; in the data active = inhibition above about 50%
3CLpro inhibitor: SARS-CoV 3CLpro protease inhibition; inhibition, % at 6 µM; AID 1706; P0C6X7; recombinant SARS-CoV 3CLpro, quenched FRET peptide cleavage; 290,000 compounds, 0.14% hits; in the data active = inhibition above about 12%
Numbers stand for hits; ! = not confirmed by another sample. In the library only some 1.7% were active in any assay of this set; here they are far more common.

COc1ccc(N2CCC(CNC(=O)Nc3cccc(OC)c3)C2)cc1 (centres undefined) was read as RecA intein inh inactive, SSB-PriA inh inactive, CCHF vOTU inh inactive, DUSP3 inh inactive and 3CLpro inhibitor inactive.
`Cc1nc2ccc3nc(NC(=O)C4=COCCO4)sc3c2s1` gave SSB-PriA inh inactive.
Screening CCOc1ccc(-n2ccnc(SCc3cc(C)ccc3C)c2=O)cc1 returned SSB-PriA inh inactive.
For O=C(c1c(F)cccc1Cl)N1CCN(c2nccn2-c2cccc(Cl)c2)CC1 the results were SSB-PriA inh inactive.
O=C(N[C@@H](Sc1ncccn1)C(=O)c1ccccc1)c1ccccc1 was read as SSB-PriA inh inactive.
CN1C(=O)CCc2cc(NC(=O)c3c(F)cccc3Cl)ccc21 was read as SSB-PriA inh inactive.
For Cc1ccc(Nc2cnn(C34CC5CC(CC(CC(=O)O)(C5)C3)C4)c(=O)c2Cl)cc1 the results were RecA intein inh inactive, SSB-PriA inh inactive, CCHF vOTU inh inactive, DUSP3 inh inactive and 3CLpro inhibitor 12.
Screening c1ccc(-c2nn[nH]n2)nc1 returned RecA intein inh inactive, SSB-PriA inh 107!, CCHF vOTU inh inactive, DUSP3 inh inactive and 3CLpro inhibitor inactive.
Cc1nnsc1C(=O)NCCCn1ccnc1-c1ccccc1 was read as SSB-PriA inh inactive.
For Cc1cc2c(c(=O)n1C1CC1)C(c1cccc(Cl)c1)C(C#N)=C(N)O2 (centres undefined) the results were RecA intein inh inactive, SSB-PriA inh inactive, CCHF vOTU inh inactive, DUSP3 inh inactive and 3CLpro inhibitor inactive.
Screening O=C(O)c1ccc(N=Nc2c(O)[nH]c3ccc(Br)cc23)cc1 returned RecA intein inh inactive, SSB-PriA inh inactive, CCHF vOTU inh inactive and 3CLpro inhibitor inactive.
COc1ccc(NC(=O)Cn2cnc3c(cnn3C3CCS(=O)(=O)C3)c2=O)cc1OC (centres undefined) was read as SSB-PriA inh inactive.
`COc1ccc(C)c2sc(N(CCN(C)C)C(=O)c3ccn(C)n3)nc12` gave SSB-PriA inh inactive.
COc1ccc(-n2nc(C(=O)NCC(=O)N3CCC4(CC3)OCCO4)c3ccccc3c2=O)c(OC)c1 was read as RecA intein inh inactive, SSB-PriA inh inactive, CCHF vOTU inh inactive, DUSP3 inh 56 and 3CLpro inhibitor inactive.
`O=C(c1ccc([N+](=O)[O-])o1)N1CCN(Cc2nc(-c3ccc(F)cc3)cs2)CC1` gave SSB-PriA inh 11.
CC(=NNc1ccc(S(=O)(=O)N2CCOCC2)cc1[N+](=O)[O-])C(C)C was read as SSB-PriA inh 46.
Cn1nnc2cc(C(=O)N3CCN(c4ccccn4)CC3)ccc21 was read as RecA intein inh inactive, SSB-PriA inh inactive, CCHF vOTU inh inactive, DUSP3 inh 53 and 3CLpro inhibitor inactive.
O=c1[nH]c(-c2ccccn2)cs1 was read as SSB-PriA inh 63.3.
For O=C(Nc1nc(-c2ccccn2)cs1)c1cc(S(=O)(=O)N2CCOCC2)ccc1F the results were SSB-PriA inh 83 and CCHF vOTU inh inactive.
Cn1c(-c2ccc(Cl)cc2)cnc1N was read as RecA intein inh inactive, SSB-PriA inh 54.1, CCHF vOTU inh inactive, DUSP3 inh inactive and 3CLpro inhibitor inactive.
COc1ccc(C(=O)NC(Cc2ccccc2)c2ccc3c(c2)OCCCO3)cc1 (centres undefined) was read as RecA intein inh inactive, SSB-PriA inh inactive, CCHF vOTU inh inactive, DUSP3 inh inactive and 3CLpro inhibitor inactive.
For Cc1cccc(-c2nc3c(c(SCC(=O)N4CCOCC4)n2)COC(C)(C)C3)c1 the results were RecA intein inh inactive, SSB-PriA inh inactive, CCHF vOTU inh inactive, DUSP3 inh 60 and 3CLpro inhibitor inactive.
`O=C(CCl)Nc1cccc(-c2cnc3ccccc3n2)c1` gave RecA intein inh 46, SSB-PriA inh inactive, CCHF vOTU inh inactive, DUSP3 inh inactive and 3CLpro inhibitor inactive.
For CCCCOc1ccc(C(=O)N/C(=C/C=C/c2ccccc2)C(=O)O)cc1 the results were RecA intein inh inactive, SSB-PriA inh inactive, CCHF vOTU inh inactive, DUSP3 inh inactive and 3CLpro inhibitor inactive.
For CC(NC(=O)CNC(=O)c1cccc(Cl)c1)c1ccccc1 (centres undefined) the results were RecA intein inh inactive, SSB-PriA inh 66, CCHF vOTU inh inactive, DUSP3 inh inactive and 3CLpro inhibitor inactive.
For O=C(Cn1c(=O)n(Cc2ccncc2)c(=O)c2ncccc21)Nc1ccc(F)c(Cl)c1 the results were SSB-PriA inh inactive.
For CCOc1ccc(NC(=O)c2csc3c2CCCC3)cc1 the results were RecA intein inh inactive, SSB-PriA inh 115, CCHF vOTU inh inactive, DUSP3 inh inactive and 3CLpro inhibitor inactive.
Screening COc1ccc(-c2cccs2)nn1 returned SSB-PriA inh inactive.
`NS(=O)(=O)c1ccc(CCNC(=O)C(=O)NCC2OCCN2C(=O)c2ccc3c(c2)OCO3)cc1` (centres undefined) gave RecA intein inh inactive, SSB-PriA inh inactive, CCHF vOTU inh inactive, DUSP3 inh inactive and 3CLpro inhibitor inactive.
Screening O=C(Nc1ccccc1)Nc1cccc(-c2nnco2)c1 returned RecA intein inh inactive, SSB-PriA inh inactive, CCHF vOTU inh inactive, DUSP3 inh 53 and 3CLpro inhibitor inactive.
c1ccc(C2Nc3ccccc3-c3nc4ccccc4n32)nc1 (centres undefined) was read as RecA intein inh inactive, SSB-PriA inh 61, CCHF vOTU inh inactive, DUSP3 inh inactive and 3CLpro inhibitor inactive.
`Cc1cc(C)c2c(c1)-c1cc(C)nn1C(c1ccc3c(c1)OCO3)N2` (centres undefined) gave RecA intein inh inactive, SSB-PriA inh inactive, CCHF vOTU inh inactive, DUSP3 inh 56 and 3CLpro inhibitor inactive.
`CCOc1ccccc1NC(=O)CNC(=O)N1CC(=O)Nc2ccccc21` gave RecA intein inh inactive, SSB-PriA inh inactive, CCHF vOTU inh inactive, DUSP3 inh 51 and 3CLpro inhibitor inactive.
CCOc1ccc(N(CC(=O)NCc2ccc3c(c2)OCO3)C(=O)c2csnn2)cc1 was read as SSB-PriA inh inactive, CCHF vOTU inh inactive, DUSP3 inh inactive and 3CLpro inhibitor inactive.
`CC(C)(C)NC(=O)NCC(c1cccs1)N1CCc2ccccc21` (centres undefined) gave SSB-PriA inh inactive.
CC(NC(=O)NC(=O)c1cccc(Cl)c1)c1ccccc1 (centres undefined) was read as RecA intein inh inactive, SSB-PriA inh inactive, CCHF vOTU inh inactive, DUSP3 inh inactive and 3CLpro inhibitor inactive.
For CCn1c(SCC(=O)Nc2ccc3c(c2)OCO3)nnc1-c1cccn(C)c1=O the results were SSB-PriA inh inactive.
`O=C(Cc1csc(Nc2ccccc2)n1)N1CCN(Cc2ccc3c(c2)OCO3)CC1` gave SSB-PriA inh inactive.
Screening Cc1[nH]n(-c2ccccc2)c(=O)c1/C=C1/C=c2ccccc2=N1 returned RecA intein inh 35, CCHF vOTU inh inactive, DUSP3 inh inactive and 3CLpro inhibitor inactive.
Cc1c(NC(=O)C(C)OC(=O)c2sc3ccccc3c2Cl)c(=O)n(-c2ccccc2)n1C (centres undefined) was read as RecA intein inh inactive, SSB-PriA inh inactive, CCHF vOTU inh inactive, DUSP3 inh inactive and 3CLpro inhibitor inactive.
c1ccc(CSc2n[nH]c(-c3ccccn3)n2)cc1 was read as SSB-PriA inh 59.
CN(C)CC(O)COc1cccc(OCC(O)CN(C)C)c1 (centres undefined) was read as RecA intein inh inactive, SSB-PriA inh inactive, CCHF vOTU inh inactive, DUSP3 inh inactive and 3CLpro inhibitor inactive.
For O=C(N/N=C/c1coc2ccc(Cl)cc2c1=O)c1ccncc1 the results were RecA intein inh inactive, CCHF vOTU inh inactive, DUSP3 inh inactive and 3CLpro inhibitor inactive.
`Cc1nc2ccccc2c2c1C(=O)NC2=O` gave RecA intein inh 60, DUSP3 inh inactive and 3CLpro inhibitor inactive.
For Cc1ccc(C(=O)Nc2nc(-c3ccccn3)cs2)cc1S(=O)(=O)N1CCOCC1 the results were SSB-PriA inh 43 and CCHF vOTU inh inactive.
Screening O=C(c1cccs1)N1C[C@@H](O)[C@H](n2cc(C3CC3)nn2)C[C@@H]1c1ccccc1 returned CCHF vOTU inh inactive.
